# Data: article PMC5700166
# Changes are numbered by the printed parent chain.
# What was measured:
# Test in all cases: protein-binding microarray (PBM); PBM: ~300 nM protein, 6 mM HEPES pH 7.8, 80 mM KCl, 0.5 mM EDTA, 0.5 mM EGTA, 6% glycerol, 35 ng/ul poly-dIdC, 1% milk, 1 h, room temperature; Ap Aiptasia and Nv Nematostella (sea anemones) / Co Capsaspora / Aq Amphimedon (sponge) / Dm Drosophila / Hu human; RHD is the Rel homology domain; high values mean tight binding
# Conditions in all cases: dsDNA, one strand shown
# GST-Ap-NF-kB RHD = biological target: T1, GST-Ap-NF-kB RHD (Exaiptasia pallida (Aiptasia), UniProt A0A913YAJ5 2-422)
# T1 sequence: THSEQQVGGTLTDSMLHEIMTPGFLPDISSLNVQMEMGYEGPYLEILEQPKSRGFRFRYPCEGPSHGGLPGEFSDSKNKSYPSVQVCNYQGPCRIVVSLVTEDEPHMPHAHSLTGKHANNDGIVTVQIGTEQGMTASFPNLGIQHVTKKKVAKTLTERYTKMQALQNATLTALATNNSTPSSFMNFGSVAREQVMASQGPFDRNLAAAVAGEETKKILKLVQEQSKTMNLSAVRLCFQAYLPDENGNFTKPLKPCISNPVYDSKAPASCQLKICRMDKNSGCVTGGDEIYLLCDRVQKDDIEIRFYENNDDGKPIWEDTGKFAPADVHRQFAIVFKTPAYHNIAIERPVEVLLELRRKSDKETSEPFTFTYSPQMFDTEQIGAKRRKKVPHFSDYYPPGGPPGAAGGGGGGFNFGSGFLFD
# [1] = biological target: T2, GST-Nv-NF-kB (Cys allele) (Nematostella vectensis, UniProt E5G601 2-411)
# T2 sequence: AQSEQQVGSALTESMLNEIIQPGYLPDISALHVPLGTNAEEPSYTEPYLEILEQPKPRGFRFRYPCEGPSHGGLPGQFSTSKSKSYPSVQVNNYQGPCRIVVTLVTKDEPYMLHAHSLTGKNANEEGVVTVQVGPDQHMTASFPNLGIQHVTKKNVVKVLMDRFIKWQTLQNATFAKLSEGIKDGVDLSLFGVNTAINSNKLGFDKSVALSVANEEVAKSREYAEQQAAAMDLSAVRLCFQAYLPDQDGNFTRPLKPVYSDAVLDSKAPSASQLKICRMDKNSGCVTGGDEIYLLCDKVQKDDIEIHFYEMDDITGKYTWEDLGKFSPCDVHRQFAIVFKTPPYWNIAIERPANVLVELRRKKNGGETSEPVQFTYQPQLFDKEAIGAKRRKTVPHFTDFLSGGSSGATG
# [2] = biological target: T3, GST-Nv-NF-kB (Ser allele) (Nematostella vectensis, UniProt A7UNT2 2-411)
# T3 sequence: T2 sequence with Q21R, C66S, S207N, E215Q, V217A, E225K, A268E, D399E
# GST-Co-NF-kB = biological target: T4, GST-Co-NF-kB (Capsaspora owczarzaki, UniProt F1ARL5 200-546)
# T4 sequence: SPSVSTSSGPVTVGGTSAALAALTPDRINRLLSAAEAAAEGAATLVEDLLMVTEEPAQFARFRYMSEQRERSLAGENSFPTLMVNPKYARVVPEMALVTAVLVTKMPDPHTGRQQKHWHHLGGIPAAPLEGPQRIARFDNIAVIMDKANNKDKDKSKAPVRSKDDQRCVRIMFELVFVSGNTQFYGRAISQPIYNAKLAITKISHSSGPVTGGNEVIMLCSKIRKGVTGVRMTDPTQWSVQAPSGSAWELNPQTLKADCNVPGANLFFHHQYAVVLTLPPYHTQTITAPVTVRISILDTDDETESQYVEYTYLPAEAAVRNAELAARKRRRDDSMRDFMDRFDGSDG
# GST-Dm-Relish = biological target: T5, GST-Dm-Relish (Drosophila melanogaster, UniProt Q94527 99-473)
# T5 sequence: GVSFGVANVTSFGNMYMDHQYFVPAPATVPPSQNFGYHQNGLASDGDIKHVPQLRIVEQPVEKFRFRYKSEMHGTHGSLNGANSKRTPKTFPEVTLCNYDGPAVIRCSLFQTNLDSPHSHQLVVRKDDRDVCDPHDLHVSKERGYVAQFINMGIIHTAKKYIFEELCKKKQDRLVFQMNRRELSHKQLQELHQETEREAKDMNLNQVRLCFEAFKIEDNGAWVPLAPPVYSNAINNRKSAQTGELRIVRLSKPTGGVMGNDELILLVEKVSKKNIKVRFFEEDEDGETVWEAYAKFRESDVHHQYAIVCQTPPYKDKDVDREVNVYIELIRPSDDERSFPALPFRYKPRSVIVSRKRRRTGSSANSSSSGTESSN
# GST-Aq-NF-kB = biological target: T6, GST-Aq-NF-kB (Amphimedon queenslandica, UniProt A9Y5G7 2-389)
# T6 sequence: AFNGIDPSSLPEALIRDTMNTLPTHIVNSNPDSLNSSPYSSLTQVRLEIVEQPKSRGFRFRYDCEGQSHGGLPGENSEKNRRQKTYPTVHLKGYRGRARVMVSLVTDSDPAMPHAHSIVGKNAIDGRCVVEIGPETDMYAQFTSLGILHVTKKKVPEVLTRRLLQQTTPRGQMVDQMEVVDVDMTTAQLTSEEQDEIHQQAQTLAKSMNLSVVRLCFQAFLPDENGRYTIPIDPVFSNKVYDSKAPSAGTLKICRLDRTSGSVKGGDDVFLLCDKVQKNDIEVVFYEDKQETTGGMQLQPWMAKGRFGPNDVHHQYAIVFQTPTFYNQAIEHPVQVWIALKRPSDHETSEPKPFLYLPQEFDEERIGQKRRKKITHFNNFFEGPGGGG
# GST-Hu-p50 = GST-Hu-p50 (Homo sapiens, UniProt P19838 7-356)
# GST-Hu-p50, sequence (P19838 7-356): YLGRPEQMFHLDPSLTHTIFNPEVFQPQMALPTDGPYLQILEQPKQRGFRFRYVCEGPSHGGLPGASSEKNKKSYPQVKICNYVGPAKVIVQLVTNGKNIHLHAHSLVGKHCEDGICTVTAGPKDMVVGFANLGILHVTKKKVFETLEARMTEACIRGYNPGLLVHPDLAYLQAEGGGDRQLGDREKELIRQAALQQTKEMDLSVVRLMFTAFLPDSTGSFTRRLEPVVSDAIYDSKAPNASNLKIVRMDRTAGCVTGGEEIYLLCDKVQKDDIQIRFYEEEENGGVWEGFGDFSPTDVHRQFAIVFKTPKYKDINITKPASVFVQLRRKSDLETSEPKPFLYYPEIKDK
Sequence,binding signal (GST-Ap-NF-kB RHD),binding signal [1],binding signal [2],binding signal (GST-Co-NF-kB),binding signal (GST-Dm-Relish),binding signal (GST-Aq-NF-kB),binding signal (GST-Hu-p50)
CCGATTAACATCAAGGGGGAAACTGATGTTAATCGGGTCTTGATTCGCTTGACGCTGCTG,7.59 z-score,7.46 z-score,9.77 z-score,8.9 z-score,4.03 z-score,5.71 z-score,7.63 z-score
CCGATTAACATCATGAATTCCCATGATGTTAATCGGGTCTTGATTCGCTTGACGCTGCTG,1.57 z-score,3.03 z-score,3.14 z-score,2.17 z-score,3.29 z-score,2.61 z-score,2.73 z-score
CCGATTAACATCAGGACGCCCCCTGATGTTAATCGGGTCTTGATTCGCTTGACGCTGCTG,6.15 z-score,5.13 z-score,3.21 z-score,1.59 z-score,3.85 z-score,7.57 z-score,4.71 z-score
CCGATTAACATCAATATAACCCCTGATGTTAATCGGGTCTTGATTCGCTTGACGCTGCTG,3.99 z-score,2.48 z-score,2.08 z-score,2.11 z-score,2.05 z-score,2.37 z-score,2.73 z-score
CCGATTAACATCACGGATTCCCCTGATGTTAATCGGGTCTTGATTCGCTTGACGCTGCTG,8.74 z-score,9.07 z-score,9.24 z-score,6.61 z-score,8.89 z-score,6.68 z-score,6.26 z-score
CCGATTAACATCAGGGGGGTAAATGATGTTAATCGGGTCTTGATTCGCTTGACGCTGCTG,4.89 z-score,4.22 z-score,4.83 z-score,7.69 z-score,4.17 z-score,4.53 z-score,4.35 z-score
CCGATTAACATCAACAATCCCCCTGATGTTAATCGGGTCTTGATTCGCTTGACGCTGCTG,7.89 z-score,7.16 z-score,7.92 z-score,5.22 z-score,5.46 z-score,5.71 z-score,6.6 z-score
CCGATTAACATCAAAATTTTCCCTGATGTTAATCGGGTCTTGATTCGCTTGACGCTGCTG,5.5 z-score,8.54 z-score,10.1 z-score,6.32 z-score,5.19 z-score,7.04 z-score,5.99 z-score
CCGATTAACATCAGAAATATCCCTGATGTTAATCGGGTCTTGATTCGCTTGACGCTGCTG,2.4 z-score,2.67 z-score,2.09 z-score,1.62 z-score,3.52 z-score,4.26 z-score,3.17 z-score
CCGATTAACATCAGATTCCCCCCTGATGTTAATCGGGTCTTGATTCGCTTGACGCTGCTG,8.5 z-score,7.01 z-score,8.24 z-score,10 z-score,6.72 z-score,6.38 z-score,7.1 z-score
CCGATTAACATCAGGGGGAAGGATGATGTTAATCGGGTCTTGATTCGCTTGACGCTGCTG,4.09 z-score,5.38 z-score,5.53 z-score,7.14 z-score,2.47 z-score,4.48 z-score,4.08 z-score
CCGATTAACATCAGCAAATCCCCTGATGTTAATCGGGTCTTGATTCGCTTGACGCTGCTG,6.73 z-score,7.25 z-score,9.83 z-score,2.93 z-score,5.54 z-score,5.19 z-score,6.91 z-score
CCGATTAACATCAGAAGATCCCCTGATGTTAATCGGGTCTTGATTCGCTTGACGCTGCTG,7.16 z-score,6.92 z-score,6.96 z-score,2.91 z-score,7.44 z-score,6.44 z-score,5.61 z-score
CCGATTAACATCAGCGGGAATCCTGATGTTAATCGGGTCTTGATTCGCTTGACGCTGCTG,2.44 z-score,3.26 z-score,2.64 z-score,2.25 z-score,6.33 z-score,3.03 z-score,2.21 z-score
CCGATTAACATCAGGGGAATGCATGATGTTAATCGGGTCTTGATTCGCTTGACGCTGCTG,5.82 z-score,7.06 z-score,7.76 z-score,5.53 z-score,3.2 z-score,4.86 z-score,5.41 z-score
CCGATTAACATCAGGGGAGGTAATGATGTTAATCGGGTCTTGATTCGCTTGACGCTGCTG,2.69 z-score,2.66 z-score,4.61 z-score,3.71 z-score,1.22 z-score,2.71 z-score,2.14 z-score
CCGATTAACATCAGGGTAATACCTGATGTTAATCGGGTCTTGATTCGCTTGACGCTGCTG,4.26 z-score,5.72 z-score,3.69 z-score,2.23 z-score,3.92 z-score,7.45 z-score,2.82 z-score
CCGATTAACATCAAATTTTCCCCTGATGTTAATCGGGTCTTGATTCGCTTGACGCTGCTG,7.95 z-score,9.83 z-score,12.2 z-score,11.6 z-score,5.18 z-score,7.36 z-score,6.86 z-score
CCGATTAACATCAAAAGTCCCCATGATGTTAATCGGGTCTTGATTCGCTTGACGCTGCTG,7.92 z-score,7.91 z-score,7.59 z-score,3.45 z-score,8.38 z-score,7.23 z-score,6.84 z-score
